Screening results as filed in PubChem.
The list is not random: actives were taken first. Their share in the collection is about 19%.
IL1B secr inh – blocks inflammasome-driven IL-1 beta release. activity change, % at 57.5 µM. 360,000 tested, 4.7% active. THP-1 LPS/ATP IL-1B secretion, AlphaLISA, 16 h; stronger effect = lower value; in the data active = activity change below about -50%; inconclusive = mostly about -30% to -49%
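Secreted IL-1B measured by AlphaLISA bead assay after 16 h compound exposure of THP-1 cells; compounds (final up to 57.5 uM) added 1 h before LPS (250 ng/mL) and ATP (1.25 mM) stimulation; lower signal means less secretion.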
HT1080-NT tox – kills 2HG-producing HT-1080-NT fibrosarcoma cells | HT-1080-NT fibrosarcoma viability, CellTiter-Glo ATP luminescence, 48 h | Potency, µM (doses to about 46.1 µM), without a hit: top-dose activity, negative = less viability, usual class: cytotoxic | 360,000 tested, 1.6% active | AID 686970;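 note: NT is the 2HG producing partner of a matched IDH1 knockdown line; potency is the fitted concentration of half-maximal effect; 0% = DMSO-treated cells and -100% = media-only wells without cells; nearly all actives have a fitted effect of over 55% in size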
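Fibrosarcoma NT cells, 750 per well in 5% FBS RPMI, were exposed to compound for 48 hours. Viability: CellTiter-Glo luminescence.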
DT40 TDP1 CPT – growth inhibition of DT40 Tdp1-/-;hTDP1 cells with camptothecin (screen for TDP1 inhibitors); 420,000 tested, 12% active; chicken DT40 Tdp1-/-;hTDP1 cells + 20 nM CPT, ATP luminescence, 48 h; Potency, µM (highest dose often 46.2 µM), without a hit: at the top dose activity change, negative = growth inhibition, usual class: inhibitors; note: potency is the fitted concentration of half-maximal effect; nearly all actives have a fitted effect of over 55% in size
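Chicken DT40 Tdp1-/- cells complemented with human TDP1, 400 cells/well, exposed to compounds plus 20 nM camptothecin for at least 48 h at 37 C; viability read as ATP content by CellTiter-Glo luminescence.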
uPA generation – blocks generation of uPA at the cell surface | cell surface uPA generation assay, qHTS | Potency, µM (series often up to 38.3 µM), for the others: at the top dose activity change, negative = inhibition, hits mostly inhibitors | 330,000 tested, 0.31% active | AID 540303; active = well fitted inhibition curve with a large enough effect; inconclusive = small, poorly fitted or top-dose-only effect; inactive = no such curve, though single readings can be large or run the other way; tested in mouse RAW 264.7 cells; note: potency is the fitted concentration of half-maximal effect; nearly all actives have a fitted effect of over 55% in size
HT1080 IDH1KD tx – kills HT-1080 cells with IDH1 knockdown; HT-1080 IDH1 knockdown viability, ATP luminescence, 48 h; Potency, µM (top dose mostly 46.1 µM), for the others: top-dose activity, negative = toxicity, usual class: cytotoxic; 360,000 tested, 2% active; AID 686971;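 note: potency is the fitted concentration of half-maximal effect; 0% = DMSO wells and -100% = cell-free medium wells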
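Viability of IDH1-knockdown HT-1080 fibrosarcoma cells was assessed by CellTiter-Glo after 48 h at 37 °C with titrated compound; concentration-effect curves were classified by fit quality and response size.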
TDP1 cell noCPT – qHTS for Inhibitors of human tyrosyl-DNA phosphodiesterase 1 (TDP1): qHTS in cells in absence of CPT. DT40 Tdp1-/- hTDP1 cells, no CPT, ATP luminescence, 48 h. Potency, µM (doses to about 46.2 µM), inactives show top-dose activity change, negative = growth inhibition, hits mostly inhibitors. 420,000 tested, 15% active. AID 686978, 2013; note: potency is the fitted concentration of half-maximal effect; nearly all actives have a fitted effect of over 55% in size
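Seeded 400 DT40-hTDP1 cells/well (vehicle DMSO, no 20 nM CPT); pinned compounds; ≥48 hr at 37 °C; CellTiter-Glo luminescence as viability measure.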
* hit, by the source's call; ? = inconclusive; . = no result shown; [ ] = another dose, or the depositor's remark. Unless noted, calls come from the whole dose curve; as a rule, active = well fitted curve in the direction sought with a large enough effect; inconclusive = small, poorly fitted or top-dose-only effect, or another doubt; inactive = no such curve, though single readings can be large; an effect the other way counts as inactive or inconclusive. Unless noted, % is set by controls: 0 for no effect and ±100 for the full control effect.

SMILES	IL1B secr inh	HT1080-NT tox	DT40 TDP1 CPT	uPA generation	HT1080 IDH1KD tx	TDP1 cell noCPT
CC(C)c1ccc(CNCc2ccccc2)cc1	-51.0*	2.0%	-26.2%	-3.1%	-1.1%	-26.8%
Cc1cc(N)n2ncc(-c3ccccc3)c2n1	-14.2	-10.2%	-8.7%	-5.9%	-11.2%	-13.1%
Clc1ccccc1-c1cc(NCc2cccnc2)ncn1	.	.	0.5%	.	.	-19.9%
COc1ccc(N2CCN(C(=O)CSc3nnc4c(C)cc5c(C)cc(C)cc5n34)CC2)cc1	?	7.3%	?	.	-0.1%	23.1µM*
CCc1nc(SCC(=O)Nc2cccc(C(F)(F)F)c2)c2c(=O)n(C)c(=O)n(C)c2n1	39.4	1.9%	?	7.0%	-2.0%	9.2µM*
O=C1C=C(c2cnc3ccccc3c2)C[C@@H](c2ccc3c(c2)OCO3)C1	?	-7.9%	20.6µM*	3.5%	-15.7%	?
CCCCNC(=O)C1CC(c2ccc(C(F)(F)F)cc2)=NO1 (stereo not given)	11.1	7.1%	18.4µM*	8.3%	10.4%	9.2µM*
Cn1c(=O)c2c(ncn2CC(=O)N2CCN(c3ccc(F)cc3)CC2)n(C)c1=O	-17.5	4.7%	?	-1.1%	10.0%	?
COc1ccc(/C=N/Nc2ncnc3c2[nH]c2ccccc23)c(OC)c1OC	16.0	-3.9%	-15.4%	10.0%	-2.6%	-29.4%
COc1ccc2cc3c(N)nn(C(=O)Cc4c[nH]c5ccccc45)c3nc2c1	-97.9*	?	10.3µM*	?	?	4.11µM*
COCCCC1CCN(C(=O)c2cc(COc3ccc(C)nc3)on2)CC1	23.6	?	18.4µM*	?	-13.0%	10.3µM*
O=C(Nc1ccc(N2CCN(C(=O)c3ccc(Cl)cc3)CC2)cc1)c1ccc([N+](=O)[O-])o1	-106.7*	10.3µM*	2.91µM*	-8.0%	2.59µM*	1.16µM*
CC(C)(C)OC(=O)C[C@H]1C/C=C\C[C@H](CC(=O)N[C@H](CO)Cc2ccccc2)C(=O)N[C@@H](Cc2ccccc2)COC1=O	0.0	17.5%	16.4µM*	7.7%	2.5%	14.6µM*
COc1cccc(C(=O)NC(C)c2cccc3ccccc23)c1OC (stereo not given)	-65.1*	-23.2%	-28.7%	3.3%	-17.0%	?
CC1CCC2C(=O)N(c3ccc(C(=O)Oc4cccc5cccnc45)cc3)C(=O)C2C1 (stereo not given)	-85.6*	?	0.731µM*	-7.7%	?	0.651µM*
Cc1ccc(CNC(=O)CSc2nc3ccccc3c(=O)n2CCCO)cc1	-3.3	-3.3%	-19.3%	1.7%	-5.2%[9.24 µM]	-23.7%
COc1ccc2cc3c(N)nn(C(=O)c4ccccc4Cl)c3nc2c1	-65.1*	?	1.64µM*	4.5%	-8.6%	?
O=C(NC(=S)Nc1ccccn1)c1cccc([N+](=O)[O-])c1	-4.2	22.9%	?	-1.5%	16.9%	18.4µM*
COc1cc(/C=C/c2cc(C(=O)O)c3ccccc3n2)ccc1OC(F)F	-4.3	-5.7%	?	2.82µM*	?	-24.8%
O=C(O)c1cn(Cc2ccccc2)c2ccccc2c1=O	10.6	7.1%	0.3%	3.7%	1.9%	-16.2%
O=C(NCc1nc2ccccc2[nH]1)C1=C[C@H](C2CC2)C[C@H](OCCCCO)O1	22.9	-0.7%	-5.0%	-0.6%	5.8%	-8.4%
O=C1c2cccnc2C(=O)N1c1nc(-c2ccccc2)cs1	.	.	-20.8%	.	.	-29.3%
CC(=O)Nc1cc(C(=O)NCc2ccc(C)cc2)ccc1Sc1ccc(C)cc1	.	.	16.4µM*	.	.	23.1µM*
Cc1ccc(S(=O)(=O)N2CCN(CC(=O)NC3CCCc4ccccc43)CC2)c(C)c1 (stereo not given)	?	-23.4%	-26.8%	.	-18.6%	?
CCC(C)NC(=O)Cn1ccc2cc(S(=O)(=O)N3CCCCC3)ccc21 (stereo not given)	.	.	?	.	.	-12.9%
SMILES	IL1B secr inh	HT1080-NT tox	DT40 TDP1 CPT	uPA generation	HT1080 IDH1KD tx	TDP1 cell noCPT
COc1cc(C(C)=O)ccc1Oc1cc(NN2CCCCC2)c([N+](=O)[O-])cc1[N+](=O)[O-]	-15.8	-5.6%	23.1µM*	-2.5%	-5.9%	?
COc1ccc(OC)c(NC(=O)c2nc(S(=O)(=O)Cc3ccccc3F)ncc2Cl)c1	.	.	1µM*	.	.	0.631µM*
CCCCN1C(=N)N([C@@H](CCC)CN2CCC[C@H]2CN2C(N)=NC[C@H]2CC(C)C)C[C@H]1Cc1ccccc1	-28.3	1.5%	?	2.7%	-4.1%	?
CCN(CC1CCCN(CCc2cccc(OC)c2)C1)C(=O)C=C(C)C (stereo not given)	13.8	7.0%	-8.7%	14.9%	-0.9%	-0.2%
CCN(CC)S(=O)(=O)c1ccc(C(=O)NCC(=O)NCc2ccc3c(c2)OCO3)cc1	4.7	-8.5%	-1.4%	.	6.1%	-22.6%
Cc1cc2nc(-c3ccc(SCC(=O)N4CCc5ccccc54)nc3)[nH]c2cc1C	109.2	-10.0%	9.2µM*	-20.6%	-0.3%	23.1µM*
CCCn1c2ccccc2c2cnn(CC(=O)N(C)c3ccc(F)cc3)c(=O)c21	.	.	18.4µM*	.	.	18.4µM*
Cc1ccc(Cl)cc1NC(=S)N(Cc1ccccc1)Cc1cccnc1	-4.5	-11.9%	0.4%	7.6%	-4.8%	-7.8%
S=c1c2c(nc3nc[nH]n13)CCC2	8.1	-7.3%	?	17.2%	-3.8%	20.6µM*
Cc1ccc(C(=O)N/C(=C\c2ccc(-c3ccccc3[N+](=O)[O-])o2)C(=O)NCCCN2CCOCC2)cc1	58.1	?	20.6µM*	-12.5%	?	?
CCN1CCN(c2nc3ccccc3nc2NS(=O)(=O)c2ccc(NC(C)=O)cc2)CC1	18.1	12.5%	0.8%	8.3%	0.0%	-1.9%
CCOC(=O)C1CCCN(C(=O)c2sc3nc(-c4ccccc4)cn3c2C)C1 (stereo not given)	5.0	4.1%	?	-2.3%	3.4%	?
CC(C)OCCCNC(=O)C1CCN(S(=O)(=O)c2ccc3nc4c(c(C(=O)O)c3c2)CCCCC4)CC1	32.8	14.0%	14.8%	-0.4%	12.3%	11.2%
CCC(c1nnnn1C1CCCC1)N1CCN(Cc2ccccc2)CC1 (stereo not given)	-2.6	-7.7%	-5.9%	11.0%	-3.3%	-19.8%
CCOC(=O)c1c(CSC(=N)N)n(C)c2cc(Br)c(OC(C)=O)cc12	-101.9*	?	16.4µM*	-1.8%	?	16.4µM*
Cc1ccc(C(=O)CCNc2cccc(Br)c2)o1	-13.4	1.1%	20.6µM*	-1.7%	-2.2%	18.4µM*
